BoNT-A LC inh2: BoNT A light chain protease inhibition. actives 0.17% (n = 360,000). inhibition, % at 10 µM. AID 588499. multiplex microsphere protease substrate cleavage, flow cytometry; also: plate controls were buffer without enzyme for full effect and enzyme alone for no effect
Bead autofluor: flagged as autofluorescent in microsphere protease counterscreen. fluorescence intensity (concentration not given with the values). actives 3.1% (n = 360,000). compound autofluorescence counterscreen, microsphere flow cytometry; active compounds read high; in the data active = fluorescence intensity above about 16000; inconclusive = no clear call, values can overlap the other calls
BoNT F protease: inhibitors of Botulinum neurotoxin F light chain protease. actives 0.22% (n = 360,000). inhibition, % at 10 µM. Multiplex microsphere protease cleavage assay, flow cytometry; in the data active = inhibition above about 35%, passing the limit was not always enough; inconclusive = no clear call, values can overlap the other calls; also: plate controls were buffer without enzyme for full effect and enzyme alone for no effect
Anthrax LF inh2: blocks Bacillus anthracis lethal factor protease | P15917 | multiplex microsphere protease cleavage assay, LF | inhibition, % at 10 µM | actives 0.12% (n = 360,000) | AID 588501; also: plate controls were buffer without enzyme for full effect and enzyme alone for no effect
TcdB inh: inhibitors of Clostridioides difficile toxin B glycohydrolase | inhibition, % at 9.99 µM | actives 0.24% (n = 350,000) | TcdB glycohydrolase enzymatic assay, plate reader | P18177; in the data active = inhibition above about 10%
Numbers without * were called inactive; ? = inconclusive; . = no result shown. Only a selection was taken, and hits are over-represented in it overall. Rule as the data show it, unless noted: active = inhibition above about 30%; inconclusive = no clear call, values can overlap the other calls; inactive = below that.

SMILES | BoNT-A LC inh2 | Bead autofluor | BoNT F protease | Anthrax LF inh2 | TcdB inh
CCOC(=O)c1ccc2ncc(-c3ccccc3)nc2c1 | 0 | ? | 2 | 2 | 25*
CC(C)(C)c1nc(CN2CCCCC2)cc(CN2CCCCC2)c1O | 0 | 4682 | 1 | -6 | .
Cc1ccc(C(=O)CSc2n[nH]c(-c3ccco3)n2)cc1C | -2 | 17185* | -3 | -2 | .
CCN1/C(=C\C(=S)Nc2ccccc2)Sc2ccccc21 | 39* | 3324 | -45 | -5 | .
C[C@@H]1CCCCO[C@H](CN(C)C)[C@@H](C)CN([C@@H](C)CO)C(=O)c2cc(NC(=O)Nc3ccc4c(c3)OCO4)ccc2O1 | . | . | . | . | -2
Cc1ccccc1C(=O)NNC(=O)C(=O)Nc1cccc(Cl)c1C | -1 | 20831* | -3 | -2 | .
CCCN1CCc2c(sc(NC(=S)NC(=O)c3ccccc3)c2C#N)C1 | 58* | 2843 | -105 | -65 | 1
C/C=C/c1ccc2c(c1)O[C@H](CN(C)C(=O)c1ccc(F)cc1)[C@@H](C)CN([C@@H](C)CO)S2(=O)=O | . | . | . | . | -1
O=C(COC(=O)CNC(=O)C12CC3CC(CC(C3)C1)C2)Nc1ccccc1 | ? | 19773* | 11 | -16 | .
Cc1ccc(S(=O)(=O)Nc2cccc3c2O[C@@H](CN(C)C(=O)Nc2ccc(F)cc2)[C@@H](C)CN([C@H](C)CO)C3=O)cc1 | . | . | . | . | 3
Cc1noc(C)c1CSc1nnc(-c2ccccc2)n1N | 1 | 3531 | -14 | -5 | .
O=C(c1cccn2c(=O)c3ccccc3nc12)N1CCN(c2ccccn2)CC1 | -3 | 23291* | -2 | 2 | .
CC(C)N1C2OC(C3OC4C(O3)N(C(C)C)S(=O)(=O)N4C(C)C)OC2N(C(C)C)S1(=O)=O (stereo unspecified) | 0 | 23341* | 0 | 2 | .
COc1ccccc1Nc1nnc(SCc2cc(=O)n3ccsc3n2)s1 | 1 | 4766 | -7 | 2 | 15*
CCOC(=O)N1CCN(Cc2nc(-c3cccc(C)c3)no2)CC1 | 2 | 22782* | 2 | 0 | 2
CO[C@@H]1CN(C)C(=O)c2cc(NC(=O)c3cnccn3)ccc2OC[C@H](C)N(C)C[C@H]1C | . | . | . | . | -1
CCOC(=O)c1oc2ccc(S(=O)(=O)N3CCC(C)CC3)cc2c1C | 0 | 10231 | -6 | 2 | 0
Cc1ccc(S(=O)(=O)N(C)C[C@@H]2Oc3c(NC(=O)c4ccncc4)cccc3C(=O)N([C@H](C)CO)C[C@H]2C)cc1 | . | . | . | . | 1
C[N+]1(CC(=O)Nc2ccc(F)cc2)CCN(C(=O)c2ccco2)CC1 | 0 | 16539* | 3 | -2 | .
COc1ccc(C(=O)c2c(N)sc3c2CCN(C)C3)cc1 | 34* | 4611 | -51 | -7 | 0
CCN(CC)S(=O)(=O)c1ccc(-c2nnc(SCC(=O)N3CCOCC3)o2)cc1 | 0 | 10108 | 1 | -1 | 0
CCC(=O)Nc1ccc2c(c1)C(=O)N(C)C[C@H](OC)[C@H](C)CN(C(=O)NC(C)C)[C@H](C)CO2 | . | . | . | . | 0
Cc1ccc(S(=O)(=O)Nc2cc(=O)[nH]c(SCC(=O)Nc3cccc(C(F)(F)F)c3)n2)cc1 | -9 | 3088 | -54 | 3 | 1
Cc1cc(/C=C2/C(=O)N(C)C(=S)N2C)c(C)n1C1CC1 | 5 | 2602 | -11 | -3 | 0
CC(=O)c1sc2nc(C)cc(C)c2c1N | 0 | 21807* | 1 | -3 | .
SMILES | BoNT-A LC inh2 | Bead autofluor | BoNT F protease | Anthrax LF inh2 | TcdB inh
C[C@@H]1CN([C@H](C)CO)C(=O)Cc2cc(NS(=O)(=O)c3cccs3)ccc2O[C@H]1CN(C)C(=O)Nc1ccc(F)cc1 | . | . | . | . | -1
c1ccc(CN2CCc3[nH]c4ccccc4c3C2)cc1 | 0 | 4543 | -28 | -9 | 1
COc1ccc(N2C(=O)CC(N3CCN(c4ccc(Cl)cc4)CC3)C2=O)cc1 (stereo unspecified) | 0 | 3480 | 23 | -9 | 0
COc1cccc(N2C(=O)CC(=O)NC2=O)c1 | -1 | 23335* | -1 | -1 | .
OCCNC(=S)Nc1ccc2c(c1)OCCO2 | -2 | 4551 | ? | 30* | 0
O=C(Nc1ccccc1Cl)c1cccc(NC(=O)C2C3CC4OC(=O)C2C4C3)c1 (stereo unspecified) | 1 | 23034* | 0 | 3 | .
FC(F)(F)c1cc(C(F)(F)F)c2ccc(N3CCOCC3)nc2n1 | -2 | 4107 | -39 | 7 | 2
CNc1ncc(C(=O)c2ccc(Cl)c(Cl)c2)s1 | 0 | 8986 | 6 | -10 | .
O=C(C1CCOCC1)N1CC[C@H]2[C@H](CO)Nc3ccc(Br)cc3[C@H]21 | . | . | . | . | 1
CCC(C)[C@H](NC(=O)NCc1cccs1)C(=O)OC (stereo partly specified) | 0 | 6906 | 3 | 3 | 1
O=C(Nc1ccc(-c2nc3ccccc3o2)c(O)c1)c1cc(-n2cnnc2)ccc1Cl | -2 | 21640* | -2 | 1 | .
COC(=O)c1ccc(COC(=O)CSCC(=O)Nc2ccc(C)cc2C)cc1 | -2 | 4255 | -4 | ? | 0
COc1ccccc1CNC(=O)c1cccs1 | -2 | 23731* | -2 | 2 | .
CCc1c(C)sc(NC(=O)c2cc(-c3cc(OC)ccc3OC)on2)c1C#N | 4 | 21969* | 6 | -2 | .
CCCCOc1ccc(C(=O)Nn2cnnc2)cc1 | ? | 23869* | 0 | -5 | .
COc1ccc(NC(=O)N(C)C[C@@H]2Oc3ncc(C#Cc4ccc(F)cc4)cc3C(=O)N([C@H](C)CO)C[C@@H]2C)cc1 | . | . | . | . | 0
COc1ccc(OC)c(S(=O)(=O)Nc2ccc(Oc3ccccc3)cc2)c1 | 2 | 21725* | -1 | -11 | .
CCC(C)(C)n1nnnc1C(c1cc2ccc(OC)cc2[nH]c1=O)N1CCN(C2CCCCC2)CC1 (stereo unspecified) | ? | 21897* | -5 | 3 | .
CCS(=O)(=O)N1CCC(C(=O)Oc2ccc(C(=O)OC)cc2)CC1 | 1 | 5488 | -9 | -2 | 2
CN1CCN(NC(=O)CN2C(=O)/C(=C/c3ccccc3Cl)SC2=S)CC1 | -1 | 16697* | -6 | -4 | 1
C[C@H](CO)N1C[C@H](C)[C@H](CN(C)C(=O)C2CCC2)Oc2ncc(C#Cc3ccccc3F)cc2C1=O | . | . | . | . | 1
Cc1cc(OC2CCCCC2)nc(-c2ccccc2O)n1 | ? | 22117* | -4 | -4 | .
Clc1ccc(SCc2nc3ccccc3[nH]2)cc1 | ? | 21863* | 1 | 0 | .
COCCCn1c(=S)[nH]c2ccc(N3CCOCC3)cc2c1=O | 6 | 18662* | 7 | 0 | .
Cc1noc(C)c1NC(=O)N(C)C[C@H]1OCCCC[C@H](C)Oc2ccc(N(C)C)cc2C(=O)N([C@H](C)CO)C[C@@H]1C | . | . | . | . | -10
O=C(CSc1nc2ccccc2c(=O)n1CCCC(=O)N1CCCC1)NCc1ccco1 | 0 | 23337* | -1 | -2 | .
NS(=O)(=O)c1ccc(CCNC(=O)c2ccccc2F)cc1 | -2 | 16685* | -6 | -1 | .
COc1ccc2c3c([nH]c2c1)[C@H](CO)N(C(=O)c1cccnc1)CC31CN(Cc2ccccc2)C1 | . | . | . | . | -1

Compound activity: PubChem, several laboratories
